# Laboratory results as given in ChEMBL document CHEMBL1961873, “Compounds: GSK PKIS; Assays: Nanosyn kinase panel” (2012).
# Key:
# [1] = target: Ribosomal protein S6 kinase alpha-3 (Homo sapiens) (UniProt P51812); details: at 0.1 µM
# [2] = target: Ribosomal protein S6 kinase alpha-3 (Homo sapiens) (UniProt P51812); details: at 1 µM
# [3] = target: Ribosomal protein S6 kinase alpha-2 (Homo sapiens) (UniProt Q15349); details: at 0.1 µM
# [4] = target: Ribosomal protein S6 kinase alpha-2 (Homo sapiens) (UniProt Q15349); details: at 1 µM
# [5] = target: Ribosomal protein S6 kinase alpha-6 (Homo sapiens) (UniProt Q9UK32); details: at 0.1 µM
# [6] = target: Ribosomal protein S6 kinase alpha-6 (Homo sapiens) (UniProt Q9UK32); details: at 1 µM
# [7] = target: Serine/threonine-protein kinase Sgk1 (Homo sapiens) (UniProt O00141); details: at 0.1 µM
# [8] = target: Serine/threonine-protein kinase Sgk1 (Homo sapiens) (UniProt O00141); details: at 1 µM
# [9] = target: Serine/threonine-protein kinase Sgk2 (Homo sapiens) (UniProt Q9HBY8); details: at 0.1 µM
# [10] = target: Serine/threonine-protein kinase Sgk2 (Homo sapiens) (UniProt Q9HBY8); details: at 1 µM
# [11] = target: Serine/threonine-protein kinase Sgk3 (Homo sapiens) (UniProt Q96BR1); details: at 0.1 µM
# [12] = target: Serine/threonine-protein kinase Sgk3 (Homo sapiens) (UniProt Q96BR1); details: at 1 µM
# [13] = target: 5'-AMP-activated protein kinase catalytic subunit alpha-1 (Homo sapiens) (UniProt Q13131); details: at 0.1 µM
# [14] = target: 5'-AMP-activated protein kinase catalytic subunit alpha-1 (Homo sapiens) (UniProt Q13131); details: at 1 µM
# [15] = target: 5'-AMP-activated protein kinase catalytic subunit alpha-2 (Homo sapiens) (UniProt P54646); details: at 0.1 µM
# [16] = target: 5'-AMP-activated protein kinase catalytic subunit alpha-2 (Homo sapiens) (UniProt P54646); details: at 1 µM
# [17] = target: NUAK family SNF1-like kinase 1 (Homo sapiens) (UniProt O60285); details: at 0.1 µM
# [18] = target: NUAK family SNF1-like kinase 1 (Homo sapiens) (UniProt O60285); details: at 1 µM
# [19] = target: Serine/threonine-protein kinase BRSK1 (Homo sapiens) (UniProt Q8TDC3); details: at 0.1 µM
# [20] = target: Serine/threonine-protein kinase BRSK1 (Homo sapiens) (UniProt Q8TDC3); details: at 1 µM
# [21] = target: Serine/threonine-protein kinase BRSK2 (Homo sapiens) (UniProt Q8IWQ3); details: at 0.1 µM
# [22] = target: Serine/threonine-protein kinase BRSK2 (Homo sapiens) (UniProt Q8IWQ3); details: at 1 µM
# [23] = target: Calcium/calmodulin-dependent protein kinase type 1D (Homo sapiens) (UniProt Q8IU85); details: at 0.1 µM
# [24] = target: Calcium/calmodulin-dependent protein kinase type 1D (Homo sapiens) (UniProt Q8IU85); details: at 1 µM
# [25] = target: Calcium/calmodulin-dependent protein kinase type II subunit alpha (Homo sapiens) (UniProt Q9UQM7); details: at 0.1 µM
# [26] = target: Calcium/calmodulin-dependent protein kinase type II subunit alpha (Homo sapiens) (UniProt Q9UQM7); details: at 1 µM
# [27] = target: Calcium/calmodulin-dependent protein kinase type II subunit delta (Homo sapiens) (UniProt Q13557); details: at 0.1 µM
# [28] = target: Calcium/calmodulin-dependent protein kinase type II subunit delta (Homo sapiens) (UniProt Q13557); details: at 1 µM
# [29] = target: Calcium/calmodulin-dependent protein kinase type IV (Homo sapiens) (UniProt Q16566); details: at 0.1 µM
# [30] = target: Calcium/calmodulin-dependent protein kinase type IV (Homo sapiens) (UniProt Q16566); details: at 1 µM
# [31] = target: Serine/threonine-protein kinase Chk1 (Homo sapiens) (UniProt O14757); details: at 0.1 µM
# [32] = target: Serine/threonine-protein kinase Chk1 (Homo sapiens) (UniProt O14757); details: at 1 µM
# [33] = target: Serine/threonine-protein kinase Chk2 (Homo sapiens) (UniProt O96017); details: at 0.1 µM
# [34] = target: Serine/threonine-protein kinase Chk2 (Homo sapiens) (UniProt O96017); details: at 1 µM
# [35] = target: Death-associated protein kinase 1 (Homo sapiens) (UniProt P53355); details: at 0.1 µM
# [36] = target: Death-associated protein kinase 1 (Homo sapiens) (UniProt P53355); details: at 1 µM
# [37] = target: Serine/threonine-protein kinase DCLK2 (Homo sapiens) (UniProt Q8N568); details: at 0.1 µM
# [38] = target: Serine/threonine-protein kinase DCLK2 (Homo sapiens) (UniProt Q8N568); details: at 1 µM
# [39] = target: MAP kinase-activated protein kinase 2 (Homo sapiens) (UniProt P49137); details: at 0.1 µM
# [40] = target: MAP kinase-activated protein kinase 2 (Homo sapiens) (UniProt P49137); details: at 1 µM
# [41] = target: MAP kinase-activated protein kinase 3 (Homo sapiens) (UniProt Q16644); details: at 0.1 µM
# [42] = target: MAP kinase-activated protein kinase 3 (Homo sapiens) (UniProt Q16644); details: at 1 µM
# [43] = target: Serine/threonine-protein kinase MARK1 (Homo sapiens) (UniProt Q9P0L2); details: at 0.1 µM
# [44] = target: Serine/threonine-protein kinase MARK1 (Homo sapiens) (UniProt Q9P0L2); details: at 1 µM
# [45] = target: MAP/microtubule affinity-regulating kinase 3 (Homo sapiens) (UniProt P27448); details: at 0.1 µM
# [46] = target: MAP/microtubule affinity-regulating kinase 3 (Homo sapiens) (UniProt P27448); details: at 1 µM
# [47] = target: MAP/microtubule affinity-regulating kinase 4 (Homo sapiens) (UniProt Q96L34); details: at 0.1 µM
# [48] = target: MAP/microtubule affinity-regulating kinase 4 (Homo sapiens) (UniProt Q96L34); details: at 1 µM
# [49] = target: Maternal embryonic leucine zipper kinase (Homo sapiens) (UniProt Q14680); details: at 0.1 µM
# [50] = target: Maternal embryonic leucine zipper kinase (Homo sapiens) (UniProt Q14680); details: at 1 µM
# [51] = target: MAP kinase-interacting serine/threonine-protein kinase 1 (Homo sapiens) (UniProt Q9BUB5); details: at 0.1 µM
# [52] = target: MAP kinase-interacting serine/threonine-protein kinase 1 (Homo sapiens) (UniProt Q9BUB5); details: at 1 µM
# [53] = target: MAP kinase-interacting serine/threonine-protein kinase 2 (Homo sapiens) (UniProt Q9HBH9); details: at 0.1 µM
# [54] = target: MAP kinase-interacting serine/threonine-protein kinase 2 (Homo sapiens) (UniProt Q9HBH9); details: at 1 µM
# [55] = target: Serine/threonine-protein kinase MARK2 (Homo sapiens) (UniProt Q7KZI7); details: at 0.1 µM
# [56] = target: Serine/threonine-protein kinase MARK2 (Homo sapiens) (UniProt Q7KZI7); details: at 1 µM
# 5'-AMP-activated protein kinase catalytic subunit alpha-2 (Homo sapiens), sequence (P54646 whole entry, looked up): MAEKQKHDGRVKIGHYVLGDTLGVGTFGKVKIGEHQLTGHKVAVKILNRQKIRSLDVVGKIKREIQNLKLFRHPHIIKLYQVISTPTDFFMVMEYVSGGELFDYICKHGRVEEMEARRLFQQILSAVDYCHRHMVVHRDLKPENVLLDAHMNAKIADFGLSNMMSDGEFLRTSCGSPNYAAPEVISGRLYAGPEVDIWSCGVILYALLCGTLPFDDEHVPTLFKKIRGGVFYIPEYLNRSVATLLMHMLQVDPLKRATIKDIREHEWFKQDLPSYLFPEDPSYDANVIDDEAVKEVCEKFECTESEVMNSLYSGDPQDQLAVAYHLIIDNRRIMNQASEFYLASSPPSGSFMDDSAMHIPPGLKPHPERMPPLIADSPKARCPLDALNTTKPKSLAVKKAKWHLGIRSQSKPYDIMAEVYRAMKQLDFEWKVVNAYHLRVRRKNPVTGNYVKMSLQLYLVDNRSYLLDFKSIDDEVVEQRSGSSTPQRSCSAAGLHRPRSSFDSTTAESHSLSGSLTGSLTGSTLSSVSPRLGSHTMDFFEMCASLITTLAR
# MAP kinase-interacting serine/threonine-protein kinase 2 (Homo sapiens), sequence (Q9HBH9 whole entry, looked up): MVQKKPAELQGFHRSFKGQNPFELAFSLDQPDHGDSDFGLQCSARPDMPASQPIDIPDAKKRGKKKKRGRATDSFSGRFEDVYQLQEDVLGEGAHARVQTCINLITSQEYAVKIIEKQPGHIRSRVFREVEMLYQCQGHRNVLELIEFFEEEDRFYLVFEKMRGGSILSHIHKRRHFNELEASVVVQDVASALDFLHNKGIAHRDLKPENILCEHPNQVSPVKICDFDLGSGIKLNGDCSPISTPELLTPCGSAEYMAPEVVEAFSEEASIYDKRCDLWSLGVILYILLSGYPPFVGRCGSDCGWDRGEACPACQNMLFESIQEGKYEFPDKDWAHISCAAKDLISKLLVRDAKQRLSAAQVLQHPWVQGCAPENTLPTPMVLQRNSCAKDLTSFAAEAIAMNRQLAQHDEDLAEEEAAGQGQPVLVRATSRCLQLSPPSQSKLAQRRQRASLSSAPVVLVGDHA
# MAP/microtubule affinity-regulating kinase 3 (Homo sapiens), sequence (P27448 whole entry, looked up): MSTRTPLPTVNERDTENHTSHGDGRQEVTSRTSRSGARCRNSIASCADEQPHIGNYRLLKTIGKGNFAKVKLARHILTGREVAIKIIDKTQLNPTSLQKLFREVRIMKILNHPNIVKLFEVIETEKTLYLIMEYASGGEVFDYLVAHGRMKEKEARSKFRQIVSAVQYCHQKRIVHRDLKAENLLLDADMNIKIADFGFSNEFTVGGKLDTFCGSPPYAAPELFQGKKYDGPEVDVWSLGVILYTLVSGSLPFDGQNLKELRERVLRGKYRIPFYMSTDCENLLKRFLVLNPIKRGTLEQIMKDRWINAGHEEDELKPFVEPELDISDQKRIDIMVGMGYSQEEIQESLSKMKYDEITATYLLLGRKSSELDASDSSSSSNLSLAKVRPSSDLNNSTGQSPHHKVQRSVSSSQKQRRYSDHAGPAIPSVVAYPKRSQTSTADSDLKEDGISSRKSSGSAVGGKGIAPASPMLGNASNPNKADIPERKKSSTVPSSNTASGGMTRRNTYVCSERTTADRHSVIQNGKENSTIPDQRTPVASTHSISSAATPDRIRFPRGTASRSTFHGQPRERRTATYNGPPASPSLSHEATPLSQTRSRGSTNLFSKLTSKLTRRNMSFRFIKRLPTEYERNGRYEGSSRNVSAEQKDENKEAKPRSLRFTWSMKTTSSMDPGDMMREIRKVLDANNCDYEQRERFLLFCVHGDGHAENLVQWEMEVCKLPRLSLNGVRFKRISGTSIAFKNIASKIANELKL
# Calcium/calmodulin-dependent protein kinase type 1D (Homo sapiens), sequence (Q8IU85 whole entry, looked up): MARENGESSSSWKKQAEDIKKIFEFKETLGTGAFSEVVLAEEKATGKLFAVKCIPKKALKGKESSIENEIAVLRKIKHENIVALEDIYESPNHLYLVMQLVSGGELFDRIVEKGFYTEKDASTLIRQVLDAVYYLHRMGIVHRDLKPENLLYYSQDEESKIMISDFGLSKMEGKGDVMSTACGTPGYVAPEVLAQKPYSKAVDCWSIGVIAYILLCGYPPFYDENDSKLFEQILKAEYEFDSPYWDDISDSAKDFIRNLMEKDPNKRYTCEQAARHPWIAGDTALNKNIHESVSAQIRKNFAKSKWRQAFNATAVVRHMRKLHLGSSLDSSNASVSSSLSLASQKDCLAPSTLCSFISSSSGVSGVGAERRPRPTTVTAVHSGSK
# NUAK family SNF1-like kinase 1 (Homo sapiens), sequence (O60285 whole entry): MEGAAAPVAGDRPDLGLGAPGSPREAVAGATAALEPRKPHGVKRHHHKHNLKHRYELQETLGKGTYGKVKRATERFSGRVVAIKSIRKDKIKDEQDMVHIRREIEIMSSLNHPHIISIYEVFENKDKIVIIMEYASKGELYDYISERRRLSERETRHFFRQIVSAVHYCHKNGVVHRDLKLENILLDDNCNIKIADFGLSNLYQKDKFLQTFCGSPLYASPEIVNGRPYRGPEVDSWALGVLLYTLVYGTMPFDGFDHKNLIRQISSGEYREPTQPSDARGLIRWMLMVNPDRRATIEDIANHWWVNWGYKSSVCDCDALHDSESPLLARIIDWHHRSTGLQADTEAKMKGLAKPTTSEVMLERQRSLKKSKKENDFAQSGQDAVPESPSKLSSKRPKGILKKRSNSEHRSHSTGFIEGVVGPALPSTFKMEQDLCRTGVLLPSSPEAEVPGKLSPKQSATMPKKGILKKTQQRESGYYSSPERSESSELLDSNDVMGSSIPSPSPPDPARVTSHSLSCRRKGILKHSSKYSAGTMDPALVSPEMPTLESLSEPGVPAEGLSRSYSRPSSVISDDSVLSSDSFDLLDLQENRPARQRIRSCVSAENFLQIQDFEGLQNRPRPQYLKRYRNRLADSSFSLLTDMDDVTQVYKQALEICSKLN
# Serine/threonine-protein kinase Sgk2 (Homo sapiens), sequence (Q9HBY8 whole entry): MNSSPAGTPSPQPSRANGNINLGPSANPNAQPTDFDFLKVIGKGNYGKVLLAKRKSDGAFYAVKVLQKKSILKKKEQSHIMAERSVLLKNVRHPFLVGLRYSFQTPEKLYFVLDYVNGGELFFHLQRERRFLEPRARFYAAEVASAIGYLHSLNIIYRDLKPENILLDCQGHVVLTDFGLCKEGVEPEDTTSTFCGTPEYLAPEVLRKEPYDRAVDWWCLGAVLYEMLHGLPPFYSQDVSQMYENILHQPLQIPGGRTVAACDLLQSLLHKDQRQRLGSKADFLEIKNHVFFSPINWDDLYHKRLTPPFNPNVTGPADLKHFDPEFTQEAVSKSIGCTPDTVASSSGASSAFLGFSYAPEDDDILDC
# Calcium/calmodulin-dependent protein kinase type II subunit alpha (Homo sapiens), sequence (Q9UQM7 whole entry): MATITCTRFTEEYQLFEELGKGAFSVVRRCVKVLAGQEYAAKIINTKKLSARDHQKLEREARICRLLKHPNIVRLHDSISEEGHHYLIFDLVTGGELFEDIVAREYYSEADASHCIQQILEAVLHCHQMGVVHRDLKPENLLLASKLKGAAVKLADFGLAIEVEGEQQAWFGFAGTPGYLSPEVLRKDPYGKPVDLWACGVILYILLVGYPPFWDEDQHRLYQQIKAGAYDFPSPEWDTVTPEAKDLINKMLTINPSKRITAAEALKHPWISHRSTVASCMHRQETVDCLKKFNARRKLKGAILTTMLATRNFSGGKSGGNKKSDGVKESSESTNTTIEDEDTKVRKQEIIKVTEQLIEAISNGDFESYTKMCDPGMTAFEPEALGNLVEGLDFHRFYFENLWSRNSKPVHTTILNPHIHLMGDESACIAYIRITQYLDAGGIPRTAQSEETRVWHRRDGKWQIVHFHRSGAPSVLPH
# Serine/threonine-protein kinase BRSK1 (Homo sapiens), sequence (Q8TDC3 whole entry): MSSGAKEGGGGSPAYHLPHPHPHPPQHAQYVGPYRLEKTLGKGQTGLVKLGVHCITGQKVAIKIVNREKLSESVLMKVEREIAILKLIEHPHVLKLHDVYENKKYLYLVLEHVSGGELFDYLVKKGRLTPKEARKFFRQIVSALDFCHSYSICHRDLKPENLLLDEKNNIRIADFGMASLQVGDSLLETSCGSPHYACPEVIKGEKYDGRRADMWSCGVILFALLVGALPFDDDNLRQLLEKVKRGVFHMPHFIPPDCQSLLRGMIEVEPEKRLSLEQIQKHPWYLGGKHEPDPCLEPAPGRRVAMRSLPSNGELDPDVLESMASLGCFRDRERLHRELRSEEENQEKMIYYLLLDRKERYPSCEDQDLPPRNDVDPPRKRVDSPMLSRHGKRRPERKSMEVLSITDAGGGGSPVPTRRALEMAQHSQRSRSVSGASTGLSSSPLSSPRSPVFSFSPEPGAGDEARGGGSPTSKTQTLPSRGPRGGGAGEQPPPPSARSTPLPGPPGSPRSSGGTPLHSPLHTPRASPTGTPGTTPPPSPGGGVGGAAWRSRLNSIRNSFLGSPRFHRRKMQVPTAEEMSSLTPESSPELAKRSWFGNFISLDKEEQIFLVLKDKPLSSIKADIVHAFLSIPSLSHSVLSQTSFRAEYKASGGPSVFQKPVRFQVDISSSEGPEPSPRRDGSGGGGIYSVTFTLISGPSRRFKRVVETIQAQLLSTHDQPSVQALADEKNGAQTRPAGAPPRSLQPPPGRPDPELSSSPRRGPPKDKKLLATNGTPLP
# 5'-AMP-activated protein kinase catalytic subunit alpha-1 (Homo sapiens), sequence (Q13131 whole entry, looked up): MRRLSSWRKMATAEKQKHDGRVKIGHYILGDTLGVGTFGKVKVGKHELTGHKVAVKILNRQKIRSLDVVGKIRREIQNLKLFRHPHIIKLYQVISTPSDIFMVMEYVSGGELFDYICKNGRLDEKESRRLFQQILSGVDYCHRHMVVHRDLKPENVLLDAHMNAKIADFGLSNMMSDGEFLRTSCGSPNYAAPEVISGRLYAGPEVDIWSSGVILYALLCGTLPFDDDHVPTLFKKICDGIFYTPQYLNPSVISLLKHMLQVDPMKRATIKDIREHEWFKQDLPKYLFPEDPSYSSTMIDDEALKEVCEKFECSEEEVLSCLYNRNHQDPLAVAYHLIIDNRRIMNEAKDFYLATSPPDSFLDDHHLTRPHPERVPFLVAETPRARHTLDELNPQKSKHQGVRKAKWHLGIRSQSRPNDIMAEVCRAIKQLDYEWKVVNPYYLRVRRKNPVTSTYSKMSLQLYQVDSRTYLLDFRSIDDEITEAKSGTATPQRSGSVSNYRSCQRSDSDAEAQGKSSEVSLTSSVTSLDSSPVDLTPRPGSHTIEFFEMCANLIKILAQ
smiles,measurement,setting,value
CNC(=O)Oc1cc(C)c(/C=C/c2cncc(C(=O)NC)c2)c(C)c1,inhibition,[1],1.05%
same,inhibition,[2],3.39%
same,inhibition,[3],1.4%
same,inhibition,[4],3.44%
same,inhibition,[5],1.15%
same,inhibition,[6],2.66%
same,inhibition,[7],3.01%
same,inhibition,[8],0.19%
same,inhibition,[9],1.73%
same,inhibition,[10],0.22%
same,inhibition,[11],1.34%
same,inhibition,[12],0.65%
same,inhibition,[13],2.14%
same,inhibition,[14],0.11%
same,inhibition,[15],-0.38%
same,inhibition,[16],2.44%
same,inhibition,[17],-1.06%
same,inhibition,[18],4.07%
same,inhibition,[19],2.89%
same,inhibition,[20],12%
same,inhibition,[21],1.79%
same,inhibition,[22],7.68%
same,inhibition,[23],0.95%
same,inhibition,[24],2.36%
same,inhibition,[25],3.17%
same,inhibition,[26],4.72%
same,inhibition,[27],4.03%
same,inhibition,[28],5.12%
same,inhibition,[29],1.23%
same,inhibition,[30],0.1%
same,inhibition,[31],-2.68%
same,inhibition,[32],-3.25%
same,inhibition,[33],-3.08%
same,inhibition,[34],0.64%
same,inhibition,[35],-4.67%
same,inhibition,[36],-3.09%
same,inhibition,[37],1.08%
same,inhibition,[38],-1.11%
same,inhibition,[39],-2.03%
same,inhibition,[40],-2.01%
same,inhibition,[41],-3.36%
same,inhibition,[42],-4.16%
same,inhibition,[43],1.32%
same,inhibition,[44],0.49%
same,inhibition,[45],3.32%
same,inhibition,[46],5.19%
same,inhibition,[47],0.21%
same,inhibition,[48],0.46%
same,inhibition,[49],1.41%
same,inhibition,[50],3.48%
same,inhibition,[51],5.31%
same,inhibition,[52],30.7%
same,inhibition,[53],3.17%
same,inhibition,[54],25.1%
same,inhibition,[55],-0.87%
same,inhibition,[56],0.31%
